In all, about 310,000 compounds went through this assay and about 14,000 (4.5%) showed an effect of 50% or more. Effects have a minus sign here. This is one part of a sample in which strong results are shown more often than they occur.
Target: human ether-à-go-go-related gene (hERG) potassium channel (human, UniProt Q12809)
Assay: primary screen, population patch clamp on CHO cells stably expressing hERG; higher = less effect of the substance
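Also: peak tail current of the secondary pulse compared with the same well before compound.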

Chain of human ether-à-go-go-related gene (hERG) potassium channel (Q12809 whole entry, looked up): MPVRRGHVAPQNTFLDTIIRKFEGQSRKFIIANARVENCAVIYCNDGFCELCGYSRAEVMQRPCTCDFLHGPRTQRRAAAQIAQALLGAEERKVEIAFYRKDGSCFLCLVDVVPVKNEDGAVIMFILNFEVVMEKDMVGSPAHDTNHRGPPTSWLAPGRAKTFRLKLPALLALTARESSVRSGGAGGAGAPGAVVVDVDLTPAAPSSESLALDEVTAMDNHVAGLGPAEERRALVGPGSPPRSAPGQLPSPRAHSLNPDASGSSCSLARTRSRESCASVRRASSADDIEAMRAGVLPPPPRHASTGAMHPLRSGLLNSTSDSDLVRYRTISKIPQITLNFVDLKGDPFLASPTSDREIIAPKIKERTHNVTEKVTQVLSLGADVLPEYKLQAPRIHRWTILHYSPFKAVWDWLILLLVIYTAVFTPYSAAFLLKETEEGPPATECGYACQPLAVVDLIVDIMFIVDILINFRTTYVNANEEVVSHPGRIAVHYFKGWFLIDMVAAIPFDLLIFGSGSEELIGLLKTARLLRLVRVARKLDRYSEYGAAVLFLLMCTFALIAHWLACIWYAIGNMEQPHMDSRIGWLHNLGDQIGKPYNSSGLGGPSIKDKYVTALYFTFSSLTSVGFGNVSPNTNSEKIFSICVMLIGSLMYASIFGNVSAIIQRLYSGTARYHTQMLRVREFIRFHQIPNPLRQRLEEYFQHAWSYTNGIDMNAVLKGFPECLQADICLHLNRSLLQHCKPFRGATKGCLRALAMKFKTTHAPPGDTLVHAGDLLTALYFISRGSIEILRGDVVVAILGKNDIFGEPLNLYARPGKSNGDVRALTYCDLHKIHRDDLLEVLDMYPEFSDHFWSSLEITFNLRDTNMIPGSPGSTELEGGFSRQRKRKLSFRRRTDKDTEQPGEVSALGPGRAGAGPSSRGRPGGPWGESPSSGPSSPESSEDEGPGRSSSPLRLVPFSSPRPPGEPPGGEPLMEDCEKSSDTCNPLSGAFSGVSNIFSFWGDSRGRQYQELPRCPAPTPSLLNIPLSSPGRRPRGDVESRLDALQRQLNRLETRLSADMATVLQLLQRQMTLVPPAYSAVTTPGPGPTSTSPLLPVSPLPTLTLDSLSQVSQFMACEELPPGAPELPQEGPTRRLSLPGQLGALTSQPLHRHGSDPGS

| SMILES | hERG current change (%, negative = inhibition) at 10uM [%] |
| --- | --- |
| COC(=O)c1cc(S(=O)(=O)N2CCN(c3ccccc3)CC2)c[nH]1 | 7.6 |
| CCN1CCN(c2cc(C)c3cc(NC(=O)CCC(=O)Nc4ccc(OC)c(OC)c4)ccc3n2)CC1 | 4.85 |
| CC(C)n1nc(C(=O)Oc2ccc(Cl)cc2)c2ccccc2c1=O | 5.39 |
| Cc1onc(-c2ccccc2)c1C(=O)NC(C)C1CCCO1 (stereo not shown) | 10.5 |
| NC(=O)c1ccccc1NC(=O)/C=C/c1c(Cl)cccc1Cl | -31.3 |
| Cc1ccc(-c2nnc(OCc3nc4ccccc4n3C)c3ccccc23)cc1 | -12 |
| CCN(CC)CCCN(C(=O)c1ccccc1F)c1nc(-c2ccc(OC)cc2)cs1 | -71.4 |
| CC(C)c1ccc(CNC(=O)C(=O)NCC2CCCO2)cc1 (stereo not shown) | 7.73 |
| O=C(CNC(=S)N(CCCN1CCOCC1)Cc1cccs1)NC1CCCC1 | -19.7 |
| CN1CCN(C(=O)/C=C/c2ccc([N+](=O)[O-])cc2)CC1 | -67 |
| Cl.O=C(CN1CCN(Cc2ccccc2)CC1)Nc1ccc2c(c1)CCC2 | -47.6 |
| CCOc1ccc(OCC(=O)Nc2ccc(OC)cc2[N+](=O)[O-])cc1 | 3.3 |
| Cc1cc(C(F)(F)F)c2sc(N)nc2n1 | 5.61 |
| CN(Cc1cccnc1)Cc1cn[nH]c1-c1ccc(-c2ccccc2)cc1 | -56.7 |
| CCN1CCN(CC(=O)NC2CCCCC2)C(=O)C1=O | 1.65 |
| CCN1CCc2c(C#N)c(N3CCCCC3)nc(NCc3ccccc3)c2C1 | -39.8 |
| CCOC(=O)C1(CCOc2ccccc2)CCN(Cc2ccc(CO)o2)CC1 | -73.8 |
| Cc1ccc(C(=O)NCCc2ccc(S(N)(=O)=O)cc2)o1 | 16.1 |
| O=C(c1ccco1)N1CCN(Cc2cc(=O)c(OCc3c(F)cccc3Cl)co2)CC1 | -58 |
| N#Cc1ccc(OCC(=O)Nc2ccc3[nH]c(=O)[nH]c3c2)cc1 | -4.57 |
| Cc1ccc(S(=O)(=O)c2c(C)nn(C(C)(C)C)c2OC(=O)C(C)(C)C)cc1 | 15.6 |
| O=C(Nc1ccc2c(c1)CCC2)c1cccc(S(=O)(=O)N2CCN(c3ccc(F)cc3)CC2)c1 | -3.29 |
| CC1CN(CCOc2ccccc2-c2ccccc2)CC(C)O1.O=C(O)C(=O)O (stereo not shown) | -9.99 |
| CCOC(=O)CN(C(=O)CNC(=O)c1ccco1)C(C(=O)NC1CCCCC1)c1cccnc1 (stereo not shown) | 12.2 |
| Cc1ccccc1C(=O)Nc1cccc(-c2ccc3nncn3n2)c1 | -2.94 |
| COc1ccccc1CNC(=S)Nc1ccc2nc(N3CCN(C)CC3)cc(C)c2c1 | -1.77 |

| SMILES | hERG current change (%, negative = inhibition) at 10uM [%] |
| --- | --- |
| Cc1ccc(C(=O)c2c3ccc([N+](=O)[O-])cc3[n+]([O-])n2CCC[NH3+])cc1.O=C([O-])C(F)(F)F | -65.4 |
| CCOCc1[nH]c(=S)[nH]c(=O)c1Cc1ccc(OCC(C)C)cc1 | 14 |
| Cn1ccnc1C1CCCCN1Cc1nc(-c2ccc(Cl)cc2)no1 (stereo not shown) | -23.1 |
| CCOC(=O)c1sc(NC(=O)COc2ccc3c(c2)OCO3)nc1C | 7.47 |
| Cn1c(CN2CCN(C(=O)c3ccccc3)CC2)nc2cc([N+](=O)[O-])ccc21 | -67.3 |
| Cn1nnc2c[n+](CC(=O)c3ccc(Cl)cc3)cc(Br)c21.[Br-] | -24.7 |
| O=C(NCCCn1ccnc1)c1cccc(Cl)c1 | 0.459 |
| COc1cccc(NC(=O)Nc2c(C)n(C)n(-c3ccccc3)c2=O)c1 | 3.91 |
| CCOC(=O)N1CCN(C(=O)C2CCN(c3ncnc4c3sc3cccc(F)c34)CC2)CC1 | -59.9 |
| CCNc1nc(Oc2ccc(C(=O)OCC)cc2)nc(N2CCOCC2)n1 | -6.59 |
| Cc1ccc(Nc2nc(N)nc(CN3CCN(C)CC3)n2)cc1 | -27.8 |
| Nc1nc(SCC(=O)Nc2ccc([N+](=O)[O-])cc2Br)n[nH]1 | 3.65 |
| COc1ccc(-n2c(=O)c(NC(=O)c3ccccc3)c3n(c2=S)CCCCC3)cc1 | -3.03 |
| Cc1nc2c(C)cccc2c2c1COC2 | 7.98 |
| COC(=O)c1ccc(NC(=S)N2CCC(C(N)=O)CC2)cc1 | 12.2 |
| CCC(C)(NC(=O)Cc1c[nH]c2ccccc12)C(=O)NC1CCCCC1 (stereo not shown) | 2.32 |
| Cc1ccc(S(=O)(=O)N(C)C)cc1NC(=O)C(C)OC(=O)C1CCCC1 (stereo not shown) | -61.2 |
| CC(=O)n1cc([C@H]2C=C(C(=O)Nc3ccccc3)O[C@@H](OCc3ccc(CO)cc3)C2)c2ccccc21 | -2.85 |
| Cc1cc(OCCN2CCCC2)ccc1[N+](=O)[O-].O=C(O)C(=O)O | -9.82 |
| CCCCOc1ccc(C(O)(CCN2CCOCC2)c2ccccc2)cc1.Cl (stereo not shown) | -21.7 |
| N#Cc1ccccc1CSCCNC(=O)Cc1c(F)cccc1Cl | 15.8 |
| CC(C)OCCCN(C)C1CCN(S(=O)(=O)c2ccc(-c3ccc(=O)[nH]n3)s2)CC1 | -35.8 |
| Cc1ccc2c(c1)nnn2C1CCN(C(=O)Nc2ccccc2C)CC1 | -22.6 |
| CC(Nc1nc(N2CCCCC2)nc2ccccc12)c1ccccc1 (stereo not shown) | -63.6 |
| O=[N+]([O-])c1ccc(Cl)c(S(=O)(=O)/N=C(/c2ccccc2)N2CCOCC2)c1 | 3.91 |
| COc1cccc(OC)c1C(=O)Nc1cc(C)on1 | 7.22 |
